The source of these data is PubChem BioAssay (NCATS).

Experiment [1] can be described thus: NS1 protein of Zika virus - qHTS assay to identify small molecule inhibitors in human HEK 293 cells (AID 1347053). Note: nearly all actives have a fitted effect of over 55% in size. Note: potency is the fitted concentration of half-maximal effect. In a few lines:
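In this cell-based screen, HEK 293 cultures received compound for one hour before Zika MR766 at MOI = 0.5. NS1 was quantified 24 hours later by TR-FRET, normalized to virus-free wells and infected wells.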

Experiment [2] in a line: qHTS of pediatric cancer cell lines to identify multiple opportunities for drug repurposing: Primary screen for TC32 cells (AID 1347089). Note: nearly all actives have a fitted effect of over 60% in size. Note: potency is the fitted concentration of half-maximal effect. Put shortly:
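Luminescent ATP read-out (CellTiter-Glo) of metabolically active TC32 cells after 48 h exposure. Concentration-response curves came from 11-point (MIPE, 0.78 nM–46 µM) or 8-point (NPC, 0.59 nM–46 µM) primary titrations; follow-up used 11 points.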

The nature of experiment [3]: qHTS of pediatric cancer cell lines to identify multiple opportunities for drug repurposing: Primary screen for DAOY cells (AID 1347090). Note: nearly all actives have a fitted effect of over 55% in size. Note: potency is the fitted concentration of half-maximal effect. Put shortly: (§1)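 Eight- or eleven-point concentration series, 48 h treatment at 37 degrees C in growth media; readout CellTiter-Glo luminescence. Potency and efficacy were taken from the concentration-response curves.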
A short description of experiment [4]: qHTS of pediatric cancer cell lines to identify multiple opportunities for drug repurposing: Primary screen for SJ-GBM2 cells (AID 1347091). Note: potency is the fitted concentration of half-maximal effect. In a few lines: as §1
The nature of experiment [5]: qHTS of pediatric cancer cell lines to identify multiple opportunities for drug repurposing: Primary screen for A673 cells (AID 1347092). Note: nearly all actives have a fitted effect of over 45% in size. Note: potency is the fitted concentration of half-maximal effect. Put shortly:
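Cell viability of A673 measured by CellTiter-Glo ATP luminescence after 48 hours compound exposure. Dilution series spanned 0.78 nM to 46 µM (MIPE, 11-point) or 0.59 nM to 46 µM (NPC, 8-point); bortezomib 2.3 uM positive control.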

The nature of experiment [6]: qHTS of pediatric cancer cell lines to identify multiple opportunities for drug repurposing: Primary screen for SK-N-MC cells (AID 1347093). Note: potency is the fitted concentration of half-maximal effect. In a few lines:
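Metabolically active cells were quantified by ATP-dependent luminescence (CellTiter-Glo, 15 min at room temperature) following 48 h treatment. Cells had been plated at 500-1,000 per well and settled for 5 h beforehand.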

Experiment [7] is described as follows: qHTS of pediatric cancer cell lines to identify multiple opportunities for drug repurposing: Primary screen for BT-37 cells (AID 1347094). Note: potency is the fitted concentration of half-maximal effect. Put shortly:
(§2)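 ATP-based luminescence (CellTiter-Glo) quantifies viability after a 48-hour exposure. Compounds are dosed across 8 or 11 final concentrations; DMSO and 2.3 µM bortezomib serve as controls.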

Experiment [8] is described as follows: qHTS of pediatric cancer cell lines to identify multiple opportunities for drug repurposing: Primary screen for NB-EBc1 cells (AID 1347095). Note: potency is the fitted concentration of half-maximal effect. Put shortly:
as §2

Experiment [9] in a line: qHTS of pediatric cancer cell lines to identify multiple opportunities for drug repurposing: Primary screen for U-2 OS cells (AID 1347096). Note: nearly all actives have a fitted effect of over 50% in size. Put shortly: (§3)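 Cells (500-1,000/well) in growth media were settled 5 h at 37 degrees C, then given compounds for 48 h. Viability was read as CellTiter-Glo luminescence. Primary runs used MIPE at 11 points (0.78 nM-46 µM) and NPC at 8 points (0.59 nM-46 µM); follow-ups used 11 points.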

Experiment [10] is described as follows: qHTS of pediatric cancer cell lines to identify multiple opportunities for drug repurposing: Primary screen for NB1643 cells (AID 1347099). Note: nearly all actives have a fitted effect of over 50% in size. Note: potency is the fitted concentration of half-maximal effect. Put shortly: as §2
Experiment [11] can be described thus: qHTS of pediatric cancer cell lines to identify multiple opportunities for drug repurposing: Primary screen for LAN-5 cells (AID 1347100). Note: potency is the fitted concentration of half-maximal effect. Put shortly: as §3
A short description of experiment [12]: qHTS of pediatric cancer cell lines to identify multiple opportunities for drug repurposing: Primary screen for OHS-50 cells (AID 1347103). Note: nearly all actives have a fitted effect of over 40% in size. Note: potency is the fitted concentration of half-maximal effect. In a few lines: (§4)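 Cells (500-1,000/well) rested 5 h, then received compounds for 48 h; metabolically active cells were measured by CellTiter-Glo luminescence. Final concentrations spanned up to 46 µM (MIPE, 11-point) or 0.59 nM-46 µM (NPC, 8-point) in primary screens, 11-point in follow-ups.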

The target in experiment [13] is Parathyroid hormone/parathyroid hormone-related peptide receptor (Homo sapiens) (UniProt Q03431). As to the kind of experiment: qHTS for PTHR1 Agonists: Optimization Screen against the NCGC LOPAC library (AID 1347079).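 Note: GloSensor cAMP luminescence in HEK-293 GP2 cells expressing human PTHR1 with IBMX.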 Put shortly:
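Signal increase flags agonism. GP2 cells, derived from HEK-293, express human PTHR1 and a GloSensor cAMP construct.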

A short description of experiment [14]: qHTS of pediatric cancer cell lines to identify multiple opportunities for drug repurposing: Primary screen for Rh18 cells (AID 1347102). Note: nearly all actives have a fitted effect of over 65% in size. Note: potency is the fitted concentration of half-maximal effect. Put shortly: as §3
The target of experiment [15] is Tyrosine-protein phosphatase non-receptor type substrate 1 (Homo sapiens) + Leukocyte surface antigen CD47 (Homo sapiens) (UniProt P78324+Q08722). As to the kind of experiment: CD47-SIRPalpha protein protein interaction - Alpha assay qHTS validation (AID 1347059).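 Note: bead proximity luminescence from CD47 binding SIRPalpha after compound preincubation with SIRPalpha.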 In a few lines: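 In PBS (pH 7.4) with 0.05% IGEPAL CA-630, compound is preincubated with biotin-Avi-SIRPalpha ectodomain before His-CD47 ectodomain and affinity beads are added. Light-protected room-temperature incubations; AlphaScreen readout.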
Sequence of Tyrosine-protein phosphatase non-receptor type substrate 1 (Homo sapiens) + Leukocyte surface antigen CD47 (Homo sapiens) (P78324 whole entry, looked up, the tested form may be a part): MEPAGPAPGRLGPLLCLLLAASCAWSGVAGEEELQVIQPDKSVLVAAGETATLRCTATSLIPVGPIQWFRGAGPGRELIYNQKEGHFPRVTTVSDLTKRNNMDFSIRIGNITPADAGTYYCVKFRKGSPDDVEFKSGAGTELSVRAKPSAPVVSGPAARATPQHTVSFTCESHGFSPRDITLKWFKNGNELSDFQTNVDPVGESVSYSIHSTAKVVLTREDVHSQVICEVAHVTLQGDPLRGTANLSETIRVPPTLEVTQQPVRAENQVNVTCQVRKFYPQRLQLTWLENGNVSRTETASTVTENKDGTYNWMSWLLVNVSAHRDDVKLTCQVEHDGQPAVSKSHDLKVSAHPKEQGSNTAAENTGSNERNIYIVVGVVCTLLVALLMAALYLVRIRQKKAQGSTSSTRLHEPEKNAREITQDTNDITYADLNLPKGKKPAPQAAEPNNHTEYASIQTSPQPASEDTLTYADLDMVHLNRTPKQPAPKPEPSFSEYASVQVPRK
Sequence of Tyrosine-protein phosphatase non-receptor type substrate 1 (Homo sapiens) + Leukocyte surface antigen CD47 (Homo sapiens) (Q08722 whole entry, looked up, the tested form may be a part): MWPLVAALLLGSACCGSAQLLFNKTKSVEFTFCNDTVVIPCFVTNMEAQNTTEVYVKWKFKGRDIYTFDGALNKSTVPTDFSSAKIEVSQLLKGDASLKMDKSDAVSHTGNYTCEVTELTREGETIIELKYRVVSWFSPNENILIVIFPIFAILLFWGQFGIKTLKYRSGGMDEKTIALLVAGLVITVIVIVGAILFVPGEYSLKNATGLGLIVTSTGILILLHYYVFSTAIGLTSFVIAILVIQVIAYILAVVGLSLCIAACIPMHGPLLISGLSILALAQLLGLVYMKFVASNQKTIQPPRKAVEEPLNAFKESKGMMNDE

Experiment [16] can be described thus: qHTS of pediatric cancer cell lines to identify multiple opportunities for drug repurposing: Primary screen for Saos-2 cells (AID 1347097). Note: nearly all actives have a fitted effect of over 40% in size. Note: potency is the fitted concentration of half-maximal effect. In a few lines:
as §2

Experiment [17] can be described thus: qHTS of pediatric cancer cell lines to identify multiple opportunities for drug repurposing: Primary screen for SK-N-SH cells (AID 1347098). Note: nearly all actives have a fitted effect of over 65% in size. Note: potency is the fitted concentration of half-maximal effect. Put shortly: as §4
Experiment [18] is described as follows: qHTS of pediatric cancer cell lines to identify multiple opportunities for drug repurposing: Primary screen for BT-12 cells (AID 1347101). Note: nearly all actives have a fitted effect of over 25% in size. Note: potency is the fitted concentration of half-maximal effect. In a few lines:
as §4

Inconclusive results are not listed. Activity calls are given as the source filed them. Calls come from the whole dose curve; as a rule, active = well fitted curve in the direction sought with a large enough effect; inconclusive = small, poorly fitted or top-dose-only effect, or another doubt; inactive = no such curve, though single readings can be large; an effect the other way counts as inactive or inconclusive.

Sequence of Parathyroid hormone/parathyroid hormone-related peptide receptor (Homo sapiens) (Q03431 whole entry, looked up): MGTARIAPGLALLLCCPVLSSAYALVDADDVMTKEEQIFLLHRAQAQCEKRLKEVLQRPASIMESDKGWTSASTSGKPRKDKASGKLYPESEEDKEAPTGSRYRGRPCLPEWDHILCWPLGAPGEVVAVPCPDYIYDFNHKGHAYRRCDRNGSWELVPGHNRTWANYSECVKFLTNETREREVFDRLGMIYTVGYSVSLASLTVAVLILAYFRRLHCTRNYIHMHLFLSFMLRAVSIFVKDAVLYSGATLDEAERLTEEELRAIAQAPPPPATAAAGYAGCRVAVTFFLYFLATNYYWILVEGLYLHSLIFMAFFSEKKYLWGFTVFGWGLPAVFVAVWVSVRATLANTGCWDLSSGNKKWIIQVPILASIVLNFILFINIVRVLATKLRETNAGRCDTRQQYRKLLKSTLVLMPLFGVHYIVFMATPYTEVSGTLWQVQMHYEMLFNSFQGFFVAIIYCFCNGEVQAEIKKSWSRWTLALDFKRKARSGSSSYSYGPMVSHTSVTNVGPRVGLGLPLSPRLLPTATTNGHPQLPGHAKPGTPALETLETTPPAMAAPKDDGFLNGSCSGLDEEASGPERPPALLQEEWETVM

Turning to `O=C1[C@H](Cc2ccc(O)cc2)N2C(=O)CCN(C(=O)NCc3ccccc3)[C@H]2CN1Cc1cccc2ccccc12`, the Potency in [1] is 9.35 µM (active); in [2], 11.7 µM (active); in experiment [3], 14.8 µM (active); in experiment [4], 10.5 µM (active); in experiment [5], 11.8 µM (active); in experiment [6], 1.18 µM (active). The Potency in experiment [7] was 4.85 µM (active); in experiment [8], 14.8 µM (active); in [10] it was 2.96 µM (active); in experiment [11], 10.5 µM (active); in experiment [12] it was 4.85 µM (active). Further, in [9], the Potency result is “inactive”.
Regarding `CCN(CC)CCCC(C)Nc1ccnc2cc(Cl)ccc12` (configuration not stated), the Potency entry in experiment [1], in [2], in experiment [4], in [8], in experiment [9] and in experiment [14] was “inactive” throughout. The call in [13] was inactive. For the same compound, the Potency in [5] was 2.96 µM (active); in [6], 0.0372 µM (active); in experiment [10] it was 1.48 µM (active); in experiment [12], 8.63 µM (active).
Regarding `NC[C@H](O)c1ccc(O)c(O)c1`, the Potency result in experiment [1], in experiment [2], in experiment [3], in experiment [4], in experiment [8] and in experiment [9] was “inactive” in each case. Further, the Potency entry in experiment [16], in experiment [17], in experiment [10], in [11], in [14] and in [12] was “inactive” each time. In addition, the result in [15] and in [13] was inactive.
Take `NC(=O)C1CCCc2c1[nH]c1ccc(Cl)cc21` (configuration not stated): the Potency entry in experiment [1], in experiment [2], in experiment [3], in experiment [4], in [7] and in [8] was “inactive” in each case. Besides, the Potency entry in experiment [9], in experiment [11], in experiment [18] and in experiment [14] was “inactive” each time. The results for the Potency in experiment [5] and in experiment [6] were 23.5 µM (active) and 26.4 µM (active), respectively.
As for `O=C(Nc1nc2ccccc2n1CCN1CCOCC1)c1cccc([N+](=O)[O-])c1`, the Potency result in experiment [1], in [2] and in [9] was “inactive” in each case. The outcome in experiment [15] and in [13] was inactive. Also, the Potency in experiment [3] is 7.43 µM (active); in experiment [4], 14.8 µM (active); in experiment [5], 3.72 µM (active); in experiment [6] it was 3.32 µM (active); in [8], 7.43 µM (active); in experiment [17], 24.1 µM (active). Besides, the Potency was 7.43 µM (active) in experiment [10], 3.72 µM (active) in experiment [11], 21.7 µM (active) in experiment [18] and 9.68 µM (active) in experiment [12].
Take `CS(=O)(=O)Oc1ccc2c(NC(N)=O)c(C(=O)c3ccc(Cl)cc3Cl)oc2c1`: the Potency entry in [1] and in experiment [2] was “inactive” each time. For the same compound, the Potency in [3] is 14.8 µM (active); in experiment [4] it was 3.32 µM (active); in experiment [5], 2.35 µM (active); in experiment [6], 1.48 µM (active); in experiment [7], 3.43 µM (active); in experiment [8], 4.18 µM (active). The Potency in experiment [17] was 15.2 µM (active); in experiment [10], 3.72 µM (active); in experiment [11], 2.09 µM (active); in experiment [14], 2.35 µM (active); in experiment [12], 1.53 µM (active).
Consider `C[C@H](NC(=O)Cc1cc(F)cc(F)c1)C(=O)N[C@@H]1C(=O)N(C)c2ccccc2-c2ccccc21`, for which the Potency entry in experiment [1], in experiment [2], in experiment [4], in experiment [8], in [9] and in experiment [11] was “inactive” each time. In addition, the Potency entry in [14] was “inactive”. For the same compound, the Potency in experiment [3] was 11.8 µM (active); in [5], 7.43 µM (active); in [6], 5.26 µM (active); in experiment [17] it was 12.1 µM (active); in experiment [10] it was 6.62 µM (active).
Turning to `COc1ccc(CC2=NN3C([C@@H](CCc4ccccc4)[C@@H](C)O)=NC(C)C3C(=O)N2)cc1OC` (some centres not stated), the Potency entry in [1], in [2], in experiment [3], in experiment [4], in experiment [5] and in experiment [7] was “inactive” each time. Moreover, the Potency entry in experiment [8], in experiment [9], in experiment [11], in [18], in [14] and in [12] was “inactive” throughout.
For the compound `Fc1ccc(Cl)cc1-c1nc(Nc2ccncc2)c2nccnc2n1`, the Potency result in experiment [1], in experiment [2], in [3], in experiment [4], in experiment [5] and in experiment [6] was “inactive” each time. Further, the Potency entry in experiment [8], in experiment [9], in experiment [17], in experiment [10], in experiment [11] and in experiment [18] was “inactive” each time. For the same compound, the Potency entry in experiment [14] and in experiment [12] was “inactive” each time.
Take `Cc1cnc(Nc2ccc(OCCN3CCCC3)cc2)nc1Nc1cccc(S(=O)(=O)NC(C)(C)C)c1`: the Potency entry in [1], in experiment [2], in experiment [3], in experiment [4], in [8] and in experiment [9] was “inactive” each time. The Potency result in experiment [11] and in [14] was “inactive” in each case. Further, the results for the Potency in [6] and in [10] were 18.7 µM (active) and 23.5 µM (active), respectively.
On to `C[C@]12CC[C@H](O)CC1=CC[C@@H]1[C@H]2CC[C@]2(C)C(c3cccnc3)=CC[C@H]12`, for which the Potency result in [1], in experiment [2], in experiment [3], in experiment [5], in experiment [6] and in [7] was “inactive” each time. In addition, the Potency result in experiment [9], in [10], in [11], in [14] and in experiment [12] was “inactive” throughout.
With `COc1ccccc1-c1cccc(-c2c(O)c3cc(C#N)c(Cl)cc3[nH]c2=O)c1`, the Potency result in experiment [1], in experiment [2], in [3], in experiment [5], in [9] and in experiment [10] was “inactive” in each case. Besides, the Potency entry in experiment [11], in experiment [14] and in [12] was “inactive” each time. The Potency in [6] is 34 µM (active); in [8], 7.62 µM (active).
On to `Cc1cc([C@@H](C)Nc2ccccc2C(=O)O)c2nc(N3CCOCC3)cc(=O)n2c1`, for which the Potency result in experiment [1] and in experiment [9] was “inactive” throughout. For the same compound, the Potency in experiment [2] was 12 µM (active); in experiment [3], 0.679 µM (active); in experiment [4] it was 13.6 µM (active); in [6] it was 0.191 µM (active); in [8] it was 24.1 µM (active); in [16] it was 9.59 µM (active). The Potency in experiment [17] is 9.87 µM (active); in experiment [10] it was 6.05 µM (active); in experiment [11] it was 34 µM (active); in [14] it was 12.1 µM (active); in experiment [12] it was 2.22 µM (active).
As for `Cc1csc(NC(=O)c2sc3nc4c(c(C(F)(F)F)c3c2N)CCC4)n1`, the Potency entry in [1], in experiment [2], in experiment [4], in [6], in experiment [8] and in experiment [9] was “inactive” in each case. Also, the Potency entry in experiment [16], in [11], in [18] and in experiment [14] was “inactive” throughout. Further, the Potency in experiment [3] was 23.5 µM (active); in experiment [5] it was 1.18 µM (active).
